# hgDAF-12 ag: H. glycines DAF-12 receptor agonists, primary screen, cell-based, luminescence, HEK293, GAL4 fusion, UAS-luciferase; HEK293 GAL4-hgDAF12 UAS-luciferase reporter, agonist luminescence; normalized to butyrate control; activation, % at 6.8 µM; 1.8% of 370,000 active; AID 687014, 2013;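 active = activation above a cutoff set at the mean of all screened compounds plus 3 SD, cut at about 10% in these data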
# DAX1 inh-1: DAX1 (NR0B1) inhibitors on StAR promoter, primary screen, cell-based, luminescence, SF-1 (NR5A1), full-length DAX-1 | 1.1% of 370,000 active | inhibition, % at 6.8 µM | AID 652010, 2013 | HEK293T StAR-luciferase reporter, SF-1/DAX-1 repression relief;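 active = inhibition above the mean over all tested compounds plus 3 SD, cut at about 3.6% in these data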;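 also: higher inhibition means more luminescence from relief of DAX-1 repression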
# ssDAF-12 act: S. stercoralis DAF-12 nuclear receptor activators, primary screen, cell-based, luminescence, HEK293, GRIP1 co-expression, lit1-tk-luc; Nuclear hormone receptor DAF-12 (Strongyloides stercoralis); HEK293 ssDAF-12/GRIP1 lit1-tk-luc reporter; % of 3 µM dafachronic acid response; activation, % at 6.8 µM; 1% of 370,000 active; AID 652126, 2013;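 active = activation above the mean over all tested compounds plus 3 SD, cut at about 0.9% in these data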
# DAX1 inh-2: DAX1 (NR0B1) inhibitors, primary screen, cell-based, HEK293, Gal4-DAX1, luciferase luminescence; Nuclear receptor subfamily 0 group B member 1 (Homo sapiens), P51843; HEK293 Gal4-DAX1 luciferase reporter; inhibition, % at 6.75 µM; 0.99% of 340,000 active; AID 504766, 2011;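 active = inhibition above the mean over all tested compounds plus 3 SD, cut at about 4.2% in these data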;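 also: inhibition shows as a rise in luminescence from relieved DAX1 repression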
# Target sequence (P51843 207-470 limits assumed): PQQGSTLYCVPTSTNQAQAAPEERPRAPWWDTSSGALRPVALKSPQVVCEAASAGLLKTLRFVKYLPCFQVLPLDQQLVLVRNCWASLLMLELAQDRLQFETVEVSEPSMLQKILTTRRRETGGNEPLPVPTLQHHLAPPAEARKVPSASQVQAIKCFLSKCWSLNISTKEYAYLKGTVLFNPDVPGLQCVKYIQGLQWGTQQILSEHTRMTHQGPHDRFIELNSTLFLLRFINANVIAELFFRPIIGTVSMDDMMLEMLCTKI
# hcDAF12 agonist: H. contortus DAF-12 nuclear receptor activators, primary screen, cell-based, luminescence, HEK293, lit1-tk-luc reporter. HEK293 hcDAF-12 lit1-tk-luc reporter; 0% DMSO, 100% Δ7-dafachronic acid. activation, % at 6.8 µM. 1.4% of 370,000 active;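 active = activation above the mean of all tested compounds plus 3 SD, cut at about 5.5% in these data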
# GAA850 FXN act: FXN promoter activators, primary screen, cell-based, luciferase luminescence, HEK293 lucGAA850. HEK293 lucGAA850 FXN promoter luciferase reporter, 24 h; percent of 10 µM SAHA response. activation, % at 6 µM. 0.56% of 360,000 active. AID 540364, 2011;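 active = activation above the average of all compounds screened plus 3 SD, cutoff fixed separately per campaign, cut at about 7.5% in these data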
# Hits are given with their value; . = inactive; / = not tested or not shown. The list is not random: actives were taken first. Their share in the collection is about 4.5%.
SMILES,hgDAF-12 ag,DAX1 inh-1,ssDAF-12 act,DAX1 inh-2,hcDAF12 agonist,GAA850 FXN act
CC1=NN(C(N)=S)C(=O)C1N=Nc1cccc([N+](=O)[O-])c1 (stereo not drawn),.,.,.,6.8,.,.
O=C(NCC(=O)N1CCN(c2ccccc2)CC1)c1ccc(Cl)cc1,.,.,.,4.9,.,.
Cc1ccc2nc(N3C(=O)CNC3=S)sc2c1,.,.,.,/,.,.
COCC(=O)N[C@H]1C[C@@H]2O[C@H](CO)CC[C@@H]2O[C@@H]1CCc1ccc(-c2ccccc2)cc1,.,.,.,/,.,/
O=C(CC(c1ccc(F)cc1)c1ccco1)Nc1nccs1 (stereo not drawn),.,.,2.1,.,.,.
COc1cc(/C=C2/CC(C)OC2=O)c([N+](=O)[O-])cc1OC (stereo not drawn),.,.,.,4.7,.,.
CSc1cccc(NC(=O)CSc2ncccc2C(=O)Oc2cccc([N+](=O)[O-])c2)c1,.,.,1.4,.,.,.
OCC1OC(n2cnc3c(NCc4ccccc4O)ncnc32)C(O)C1O (stereo not drawn),.,.,.,.,.,.
COC(=O)[C@]12C[C@H](CC(=O)NCCCN3CCCC3=O)C(=O)N(Cc3ccco3)C1=C[C@H](COCc1ccccc1)O[C@@H]2C,.,.,.,/,.,/
C=CCN1C(=O)[C@@H](CC(=O)NCc2cccc3ccccc23)[C@]2(C(=O)OCC)CCCCC/C=C/12,.,.,.,/,.,/
O=C(Nc1cccc2nsnc12)c1ccc2c(c1)OCCO2,.,.,.,.,5.6,.
O=C(O)c1ccc2c(c1)C(=O)N(CCc1c[nH]c3ccccc13)C2=O,.,.,.,.,5.8,.
CCCCOC(=O)c1ccc(NC(=O)c2ccoc2C)cc1,12,.,.,.,.,.
O=C1c2[nH]nc(-c3ccccc3)c2C(c2cccc(C(F)(F)F)c2)N1c1ccccc1 (stereo not drawn),.,.,.,/,.,/
CCN(CCN(C)C)C(=O)Cn1ncc2c1-c1cc(C)ccc1OC2,.,.,.,5.6,.,.
CCCOc1ccc(-c2c(C(=O)N/N=C/c3ccccc3)nnn2-c2nonc2N)cc1,.,.,2.4,.,.,.
Cc1ccc(C2=N/C(=C\c3coc4ccccc4c3=O)C(=O)O2)cc1,.,.,.,/,.,/
CCCCN1CN2Cc3cc(OC)ccc3C2CS1(=O)=O (stereo not drawn),.,.,.,/,.,/
COC(=O)/C=C1\OC(C)c2ccccc21 (stereo not drawn),.,.,1.2,/,.,/
CN(C)S(=O)(=O)Nc1ccc(Cc2ccncc2)cc1,.,.,.,.,.,.
Cc1nc(-c2ccncc2)nc(NCCNc2ccc(C(F)(F)F)cn2)c1Cl,.,.,.,9.1,.,.
N#Cc1cccc(C#N)c1N1CCC(C#N)CC1,11,.,.,/,.,.
COc1ccc(S[C@]2(C(=O)N3CCCC3)CC(=O)N(S(=O)(=O)c3ccc(F)cc3)[C@@H]2c2ccc(OC)cc2)cc1,.,.,.,/,.,/
Cc1ccc(Nc2ccc(C(=O)O)cc2N)cc1,.,.,1.1,/,.,/
Cc1ccc(CCNC(=O)C2CCC(=O)N(Cc3ccccc3F)C2)o1 (stereo not drawn),.,4.1,.,.,.,.
SMILES,hgDAF-12 ag,DAX1 inh-1,ssDAF-12 act,DAX1 inh-2,hcDAF12 agonist,GAA850 FXN act
Cc1cc(NC(=O)c2cc(-c3ccc(O)cc3)on2)no1,11,.,.,.,.,.
c1coc(CSc2ncnc3c2oc2ccccc23)c1,.,.,.,5.7,.,.
C/C=C(/CCC1NCCc2c1[nH]c1ccccc21)[Si](C)(C)C (stereo not drawn),.,.,1.3,.,.,.
O=C(Cc1ccccc1Cl)NCCN1C(=O)C2C3C=CC(C3)C2C1=O (stereo not drawn),.,.,.,/,.,/
O=C(Nc1nc2ncccn2c1-c1ccccc1)c1ccccc1,.,.,.,/,.,/
Cc1ccc(OCC(=O)NN=C2c3ccccc3-c3ccccc32)cc1,.,.,.,.,.,.

# Compound activity from PubChem BioAssay.
